# From PMC5700166
# How the values were obtained:
# Assay in all cases: protein-binding microarray (PBM); PBM: ~300 nM protein, 6 mM HEPES pH 7.8, 80 mM KCl, 0.5 mM EDTA, 0.5 mM EGTA, 6% glycerol, 35 ng/ul poly-dIdC, 1% milk, 1 h, room temperature; Ap Aiptasia and Nv Nematostella (sea anemones) / Co Capsaspora / Aq Amphimedon (sponge) / Dm Drosophila / Hu human; RHD is the Rel homology domain; high values mean tight binding
# Conditions in all cases: dsDNA, one strand shown
# GST-Ap-NF-kB RHD = biological target: T1, GST-Ap-NF-kB RHD (Exaiptasia pallida (Aiptasia), UniProt A0A913YAJ5 2-422)
# T1 sequence: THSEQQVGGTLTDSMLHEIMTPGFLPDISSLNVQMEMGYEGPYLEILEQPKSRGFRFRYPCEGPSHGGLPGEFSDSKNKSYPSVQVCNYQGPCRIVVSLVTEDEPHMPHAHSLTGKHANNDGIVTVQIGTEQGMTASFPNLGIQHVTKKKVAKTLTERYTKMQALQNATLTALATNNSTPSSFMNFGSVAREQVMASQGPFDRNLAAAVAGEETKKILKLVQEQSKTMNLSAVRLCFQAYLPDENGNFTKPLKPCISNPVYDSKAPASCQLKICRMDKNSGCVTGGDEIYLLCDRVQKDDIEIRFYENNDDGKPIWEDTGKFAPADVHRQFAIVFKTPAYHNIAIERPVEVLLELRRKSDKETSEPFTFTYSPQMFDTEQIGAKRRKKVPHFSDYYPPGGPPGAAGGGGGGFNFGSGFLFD
# [1] = biological target: T2, GST-Nv-NF-kB (Cys allele) (Nematostella vectensis, UniProt E5G601 2-411)
# T2 sequence: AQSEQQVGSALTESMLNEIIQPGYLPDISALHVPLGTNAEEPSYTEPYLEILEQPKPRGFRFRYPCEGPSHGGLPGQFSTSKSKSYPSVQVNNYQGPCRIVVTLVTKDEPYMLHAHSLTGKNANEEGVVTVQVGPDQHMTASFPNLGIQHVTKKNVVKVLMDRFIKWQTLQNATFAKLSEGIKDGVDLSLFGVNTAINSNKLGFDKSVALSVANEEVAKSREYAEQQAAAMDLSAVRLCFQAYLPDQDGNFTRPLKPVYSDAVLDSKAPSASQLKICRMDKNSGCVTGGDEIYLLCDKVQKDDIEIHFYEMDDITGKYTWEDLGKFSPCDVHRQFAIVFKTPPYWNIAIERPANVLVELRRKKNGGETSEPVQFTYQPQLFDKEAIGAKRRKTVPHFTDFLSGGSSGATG
# GST-Co-NF-kB = biological target: T3, GST-Co-NF-kB (Capsaspora owczarzaki, UniProt F1ARL5 200-546)
# T3 sequence: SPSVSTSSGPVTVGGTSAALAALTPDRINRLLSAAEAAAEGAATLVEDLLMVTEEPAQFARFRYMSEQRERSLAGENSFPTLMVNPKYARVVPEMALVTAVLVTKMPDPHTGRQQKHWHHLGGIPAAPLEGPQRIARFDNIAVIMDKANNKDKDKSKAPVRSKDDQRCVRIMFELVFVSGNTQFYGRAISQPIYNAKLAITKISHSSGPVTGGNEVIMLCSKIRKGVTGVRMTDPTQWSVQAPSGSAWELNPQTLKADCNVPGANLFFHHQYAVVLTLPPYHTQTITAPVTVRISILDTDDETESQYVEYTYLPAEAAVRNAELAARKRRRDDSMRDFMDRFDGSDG
# GST-Dm-Relish = biological target: T4, GST-Dm-Relish (Drosophila melanogaster, UniProt Q94527 99-473)
# T4 sequence: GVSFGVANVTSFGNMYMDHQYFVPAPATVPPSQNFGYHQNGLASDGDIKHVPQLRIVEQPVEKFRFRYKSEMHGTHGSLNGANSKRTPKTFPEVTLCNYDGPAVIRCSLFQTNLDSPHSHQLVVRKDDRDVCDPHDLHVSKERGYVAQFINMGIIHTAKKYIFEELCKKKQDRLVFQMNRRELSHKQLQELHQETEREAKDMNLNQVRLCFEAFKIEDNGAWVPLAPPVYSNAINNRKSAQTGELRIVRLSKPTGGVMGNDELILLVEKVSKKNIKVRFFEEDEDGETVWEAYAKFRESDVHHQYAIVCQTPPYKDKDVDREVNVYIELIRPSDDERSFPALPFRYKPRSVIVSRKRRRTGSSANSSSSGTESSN
# GST-Aq-NF-kB = biological target: T5, GST-Aq-NF-kB (Amphimedon queenslandica, UniProt A9Y5G7 2-389)
# T5 sequence: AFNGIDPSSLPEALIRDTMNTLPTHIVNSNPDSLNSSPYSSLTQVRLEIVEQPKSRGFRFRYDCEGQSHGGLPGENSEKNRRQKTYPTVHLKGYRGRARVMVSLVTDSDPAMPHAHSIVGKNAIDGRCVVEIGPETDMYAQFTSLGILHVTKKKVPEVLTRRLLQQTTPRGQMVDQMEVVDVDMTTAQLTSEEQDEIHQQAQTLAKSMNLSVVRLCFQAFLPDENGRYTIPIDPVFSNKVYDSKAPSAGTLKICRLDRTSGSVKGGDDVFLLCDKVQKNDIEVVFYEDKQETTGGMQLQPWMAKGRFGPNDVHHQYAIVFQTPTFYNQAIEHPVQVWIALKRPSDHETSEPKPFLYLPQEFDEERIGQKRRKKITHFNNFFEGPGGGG
Sequence,binding signal (GST-Ap-NF-kB RHD) [z-score],binding signal [1] [z-score],binding signal (GST-Co-NF-kB) [z-score],binding signal (GST-Dm-Relish) [z-score],binding signal (GST-Aq-NF-kB) [z-score]
CCGATTAACATCAGGGAAACCCATGATGTTAATCGGGTCTTGATTCGCTTGACGCTGCTG,3.64,4.19,2.54,8.17,4.85
CCGATTAACATCAGGGAACTACCTGATGTTAATCGGGTCTTGATTCGCTTGACGCTGCTG,4.91,4.67,1.23,8.33,6.44
CCGATTAACATCACGAGATTCCCTGATGTTAATCGGGTCTTGATTCGCTTGACGCTGCTG,3.03,3.39,2.52,1.75,3.38
CCGATTAACATCAGGGGAGCACCTGATGTTAATCGGGTCTTGATTCGCTTGACGCTGCTG,4.77,3.52,3.23,4.91,4.81
CCGATTAACATCACACCACCCCCTGATGTTAATCGGGTCTTGATTCGCTTGACGCTGCTG,3.79,2.72,2.88,2.4,3.3
CCGATTAACATCAAGGGGGGTGGTGATGTTAATCGGGTCTTGATTCGCTTGACGCTGCTG,3.51,3.67,3.06,4.12,4.15
CCGATTAACATCAGGGAATGCACTGATGTTAATCGGGTCTTGATTCGCTTGACGCTGCTG,1.84,3.18,1.11,5.07,4.84
CCGATTAACATCAGACTTCCCCATGATGTTAATCGGGTCTTGATTCGCTTGACGCTGCTG,4.7,5.64,4.24,4.24,4.9
CCGATTAACATCAGGGGAGCCCCTGATGTTAATCGGGTCTTGATTCGCTTGACGCTGCTG,8.45,6.25,3.64,8.74,8.27
CCGATTAACATCATAAAATCCCATGATGTTAATCGGGTCTTGATTCGCTTGACGCTGCTG,2.43,2.92,1.47,6.55,3.1
CCGATTAACATCAGGGAAATTCATGATGTTAATCGGGTCTTGATTCGCTTGACGCTGCTG,4.54,6.28,4.15,2.26,5.94
CCGATTAACATCAGGGAAGTCCATGATGTTAATCGGGTCTTGATTCGCTTGACGCTGCTG,2.24,2.51,1.08,7.44,4.62
CCGATTAACATCAAAATTCCCGGTGATGTTAATCGGGTCTTGATTCGCTTGACGCTGCTG,4.57,5.96,5.57,6.54,5.5
CCGATTAACATCAAAAATCACCCTGATGTTAATCGGGTCTTGATTCGCTTGACGCTGCTG,2.67,2.98,2.5,7.81,3.84
CCGATTAACATCATACCCCCCCATGATGTTAATCGGGTCTTGATTCGCTTGACGCTGCTG,4.97,2.65,5.26,3.98,3.92
CCGATTAACATCACGGGAATTTCTGATGTTAATCGGGTCTTGATTCGCTTGACGCTGCTG,5.46,7.5,5.53,5.6,6.28
CCGATTAACATCAGGGGGATCACTGATGTTAATCGGGTCTTGATTCGCTTGACGCTGCTG,5.55,4.61,5.17,9.4,5.38
CCGATTAACATCATCCCCCCCCATGATGTTAATCGGGTCTTGATTCGCTTGACGCTGCTG,6.69,4.12,7.34,4.5,5.38
CCGATTAACATCAGAATATTCCCTGATGTTAATCGGGTCTTGATTCGCTTGACGCTGCTG,5.6,6.1,3.41,3.01,5.6
CCGATTAACATCAGGGTTTTTTATGATGTTAATCGGGTCTTGATTCGCTTGACGCTGCTG,4.39,5.06,1.36,5.89,6.24
CCGATTAACATCAGGAATTCCCATGATGTTAATCGGGTCTTGATTCGCTTGACGCTGCTG,6.4,5.88,4.61,7.97,7.09
CCGATTAACATCAGGGGGTTAGATGATGTTAATCGGGTCTTGATTCGCTTGACGCTGCTG,3.78,2.99,1.94,4.34,3.58
CCGATTAACATCAAAAAAACCCATGATGTTAATCGGGTCTTGATTCGCTTGACGCTGCTG,3.72,4.44,1.87,6.31,5.47
CCGATTAACATCAGGAGACTCCCTGATGTTAATCGGGTCTTGATTCGCTTGACGCTGCTG,2.16,2.35,1.37,1.79,5.19
CCGATTAACATCAGGGATCACCCTGATGTTAATCGGGTCTTGATTCGCTTGACGCTGCTG,3.86,2.9,1.02,6.12,5.65
CCGATTAACATCAGGGTATTACCTGATGTTAATCGGGTCTTGATTCGCTTGACGCTGCTG,4.39,6.02,1.57,5.28,7.69
CCGATTAACATCAAAATAATCCCTGATGTTAATCGGGTCTTGATTCGCTTGACGCTGCTG,6.46,4.62,2.45,4.15,5.15
CCGATTAACATCAGGGGACGGGATGATGTTAATCGGGTCTTGATTCGCTTGACGCTGCTG,4.78,3.92,2.14,1.43,3.92
